Records with an inconclusive call do not appear. Calls of active or inactive are those of the source. How the source made its calls: active means hit-call score of the fitted dose curve at least 0.9, where 1 is the maximum; inconclusive means response in the unintended direction; inactive means score below 0.9.

This test in a line: CCTE_Simmons_MITO_viability: CellTiter-Glo Viability Assessment for CCTE's HepG2 Seahorse XF Respirometric Screening Assay [post-hoc], Simmons Lab (AID 2284007).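 On AC50: cells exposed to chemical for 90 min before the ATP read; actives lower ATP signal relative to DMSO baseline meaning reduced viability.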 On the procedure: CCTE_Simmons_MITO is cell-based, respirometric assay using HepG2 cells and a Seahorse XF Analyzer to measure oxygen consumption rates over four temporal phases spanning a total of 72 minutes: pre-injection (pre-treatment), basal (following test compound injection), maximal (following FCCP uncoupler injection), and inhibited (following rotenone/antimycin A injection)CCTE_Simmons_MITO_viability is one of 4 assay components measured from the CCTE_Simmons_MITO assay. It is designed to make measurements of ATP content, a form of viability reporter, as detected with bioluminescence signals by Luciferase-coupled ATP quantitation technology. Data from the assay component CCTE_Simmons_MITO_viability was analyzed at the endpoint, CCTE_Simmons_MITO_viability, in the positive analysis fitting direction relative to DMSO as the negative control and baseline of activity. Using a type of viability reporter, measures of ATP content for loss-of-signal activity can be used to understand the viability. To generalize the intended target to other relatable targets, this assay endpoint is annotated to the cell cycle intended target family, where the subfamily is cytotoxicity.
Test chemicals were administered as a titrated series of 7 concentrations from 125 nM up to 100 uM [final] for 90 minutes prior to single endpoint detection. Three biological replicates of technical singles were run for every chemical concentration tested. Dimethylsulfoxide [DMSO] was used as the vehicle control. Dichlone [DCNQ] was used as the positive control and was administered as a titrated series of 8 concentrations from 10 nM up to 100 uM [final].
Background: Cellular ATP, detected with luciferase, serves as a proxy for viable cell number.
Consider `O=[N+]([O-])c1ccc(O)cc1`, for which the call was inactive. With `Cc1cc(CCN2CCN(c3nsc4ccccc34)CC2)cc2c1NC(=O)CC2(C)C`, the AC50 was 9.34 µM (active). On to `CCCOC(=O)c1ccc(O)cc1`, for which the compound was called inactive. On to `NC(=O)N(O)[C@@H]1C=C[C@H](Oc2cccc(Oc3ccc(F)cc3)c2)C1`, for which the compound was classed as inactive. Consider `CCCCCCCCCCCCN1CCCC1=O`, for which the call was inactive. On to `CCc1nn(C2CCCCC2)c2cc(C3(C#N)CCC(C(=O)O)CC3)ccc12` (configuration not stated), for which the call was inactive. The same measure, in the same setting: then `O=C(O)Cc1cc(I)c(Oc2cc(I)c(O)c(I)c2)c(I)c1`, with “inactive”.

As for `CC[C@H](c1ccc(O)cc1)[C@@H](CC)c1ccc(O)cc1`, the AC50 was 12.6 µM (active). For `Nc1cccc2c(N)cccc12`, the result was inactive. The same measure, in the same setting: then `OC1CCC(C2CCCCC2)CC1` (configuration not stated), with “inactive”. Turning to `Oc1cc2ccccc2c2ccccc12`, the AC50 was 6.92 µM (active).

Take `NC(=O)N1C(=O)C(C(=O)c2cc(Cl)cs2)c2cc(F)c(Cl)cc21` (configuration not stated): the AC50 was 2.3 µM (active).

What is called AC50 is the concentration at which the activity in the assay is half-maximal.
